Measurements reported in PubChem BioAssay (EPA / NIEHS).
Records with an inconclusive call do not appear. Calls of active or inactive are those of the source. How the source made its calls: active means hit-call score of the fitted dose curve at least 0.9, where 1 is the maximum; inconclusive means response in the unintended direction; inactive means score below 0.9.

Assays:
[1] = molecular target: human Protein Tyrosine Phosphatase Receptor Type B (PTPRB), PTPRB (gene 5787) (UniProt P23467); test: NVS_ENZ_hPTPRB: NovaScreen (NVS) Enzymatic Assay for human Protein Tyrosine Phosphatase Receptor Type B (PTPRB) (AID 2283211)
Method in brief: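 Recombinant human PTPRB with a fluorescent substrate, product separated by electrophoretic mobility shift; read 1 h after dosing. Primary screen in duplicate at 25 uM; actives then retested in concentration series; loss of signal versus DMSO.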

[2] = molecular target: human Tyrosine Protein Kinase Receptor Tie-2 (Tie2), TEK (gene 7010) (UniProt Q02763); test: NVS_ENZ_hTie2: NovaScreen (NVS) Enzymatic Assay for human Tyrosine Protein Kinase Receptor Tie-2 (Tie2) (AID 2283225)
Method in brief: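 Recombinant human Tie2 kinase activity was read cell-free by fluorescence with electrophoretic mobility shift, 1 hour after dosing. The screen used 25 uM in duplicate, then concentration-response up to 50 uM. Signal loss was scored against DMSO.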

[3] = molecular target: human Vascular Endothelial Growth Factor Receptor 3 (VEGFR3), FLT4 (gene 2324) (UniProt P35916); test: NVS_ENZ_hVEGFR3: NovaScreen (NVS) Enzymatic Assay for human Vascular Endothelial Growth Factor Receptor 3 (VEGFR3) (AID 2283229)
Method in brief: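 Cell-free recombinant VEGFR3 kinase reaction with fluorescent substrate, read 1 h after dosing by electrophoretic mobility shift separation of substrate and product. Single-concentration duplicate screen at 25 uM, then concentration-response up to 50 uM; loss of activity versus DMSO.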

[4] = molecular target: human Vascular Endothelial Growth Factor Receptor 2 (VEGFR2), KDR (gene 3791) (UniProt P35968); test: NVS_ENZ_hVEGFR2: NovaScreen (NVS) Enzymatic Assay for human Vascular Endothelial Growth Factor Receptor 2 (VEGFR2) (AID 2283230)
Method in brief: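 Cell-free recombinant VEGFR2 kinase, fluorescent substrate with electrophoretic mobility-shift separation; read 1 h after dosing. Screened at 25 uM in duplicate, hits to concentration-response up to 50 uM; loss-of-signal versus DMSO.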

[5] = molecular target: sheep Cyclooxygenase-2 (Cox2), PTGS2 (gene 443460) (UniProt P79208); test: NVS_ENZ_oCOX2: NovaScreen (NVS) Enzymatic Assay for sheep Cyclooxygenase-2 (Cox2) (AID 2283231)
Method in brief: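 Compounds were first run at 25 uM in duplicate against tissue-extracted ovine COX-2; those passing a preset inhibition threshold went to singleton concentration-response testing with a 50 uM maximum. Read-out: absorbance at 0.66 hour.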

[6] = molecular target: human Protein Tyrosine Phosphatase Receptor Type M (PTPRM), PTPRM (gene 5797) (UniProt P28827); test: NVS_ENZ_hPTPRM: NovaScreen (NVS) Enzymatic Assay for human Protein Tyrosine Phosphatase Receptor Type M (PTPRM) (AID 2283215)
Sequence of human Protein Tyrosine Phosphatase Receptor Type M (PTPRM), PTPRM (gene 5797) (P28827 whole entry, looked up): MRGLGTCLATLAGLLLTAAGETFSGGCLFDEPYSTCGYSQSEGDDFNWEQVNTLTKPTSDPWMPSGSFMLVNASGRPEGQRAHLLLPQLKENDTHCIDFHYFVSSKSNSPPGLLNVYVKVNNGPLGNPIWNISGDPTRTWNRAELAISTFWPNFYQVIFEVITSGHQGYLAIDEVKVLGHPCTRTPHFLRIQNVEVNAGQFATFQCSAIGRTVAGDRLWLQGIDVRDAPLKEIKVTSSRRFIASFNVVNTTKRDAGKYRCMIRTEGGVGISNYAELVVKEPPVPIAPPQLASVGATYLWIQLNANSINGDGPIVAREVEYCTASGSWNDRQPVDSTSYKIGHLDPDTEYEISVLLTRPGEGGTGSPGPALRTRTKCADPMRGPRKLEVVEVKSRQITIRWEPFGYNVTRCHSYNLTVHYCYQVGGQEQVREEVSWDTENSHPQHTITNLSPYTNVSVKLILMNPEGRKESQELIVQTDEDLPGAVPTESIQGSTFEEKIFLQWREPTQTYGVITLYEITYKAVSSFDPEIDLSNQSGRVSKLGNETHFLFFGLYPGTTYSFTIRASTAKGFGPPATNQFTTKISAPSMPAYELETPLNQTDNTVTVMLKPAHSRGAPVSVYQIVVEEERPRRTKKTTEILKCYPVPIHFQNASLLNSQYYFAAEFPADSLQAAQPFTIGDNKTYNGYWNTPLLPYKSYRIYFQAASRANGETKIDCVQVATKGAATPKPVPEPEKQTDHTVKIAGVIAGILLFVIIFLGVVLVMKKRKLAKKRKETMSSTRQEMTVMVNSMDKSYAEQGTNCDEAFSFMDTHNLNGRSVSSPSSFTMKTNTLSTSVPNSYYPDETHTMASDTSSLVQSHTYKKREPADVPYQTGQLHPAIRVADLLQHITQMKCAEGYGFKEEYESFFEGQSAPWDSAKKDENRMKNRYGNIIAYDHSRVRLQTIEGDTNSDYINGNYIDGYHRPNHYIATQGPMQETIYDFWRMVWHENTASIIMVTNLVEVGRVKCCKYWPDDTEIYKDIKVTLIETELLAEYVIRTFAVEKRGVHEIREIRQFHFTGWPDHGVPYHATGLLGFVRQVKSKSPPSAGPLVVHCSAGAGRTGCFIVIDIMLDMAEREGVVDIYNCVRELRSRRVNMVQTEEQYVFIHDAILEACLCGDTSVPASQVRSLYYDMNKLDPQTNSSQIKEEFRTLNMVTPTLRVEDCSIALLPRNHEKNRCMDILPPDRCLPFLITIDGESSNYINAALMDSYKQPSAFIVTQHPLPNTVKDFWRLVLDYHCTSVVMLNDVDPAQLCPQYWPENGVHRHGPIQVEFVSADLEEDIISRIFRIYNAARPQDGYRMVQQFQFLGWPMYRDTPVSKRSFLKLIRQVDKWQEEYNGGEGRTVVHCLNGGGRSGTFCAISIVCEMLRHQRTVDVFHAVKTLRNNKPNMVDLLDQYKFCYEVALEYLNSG
Method in brief: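 Cell-free recombinant PTPRM with fluorogenic substrate; product separated from substrate by electrophoretic mobility shift and read by fluorescence, 1.33 h after dosing. Primary screen single concentration (25 uM) in duplicate; actives retested in concentration series; loss of signal versus DMSO.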

[7] = molecular target: human Sirtuin 1 (SIRT1), SIRT1 (gene 23411) (UniProt Q96EB6); test: NVS_ENZ_hSIRT1: NovaScreen (NVS) Enzymatic Assay for human Sirtuin 1 (SIRT1) (AID 2283219)
Method in brief: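 Cell-free recombinant SIRT1 with a fluorescent substrate; substrate and product separated by electrophoretic mobility shift and read by fluorescence intensity, 1 h after dosing. Primary screen at 25 uM in duplicate; hits re-run in concentration-response up to 50 uM, relative to DMSO.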

[8] = molecular target: human Sirtuin 3 (SIRT3), SIRT3 (gene 23410) (UniProt Q9NTG7); test: NVS_ENZ_hSIRT3: NovaScreen (NVS) Enzymatic Assay for human Sirtuin 3 (SIRT3) (AID 2283222)
Sequence of human Sirtuin 3 (SIRT3), SIRT3 (gene 23410) (Q9NTG7 whole entry, looked up): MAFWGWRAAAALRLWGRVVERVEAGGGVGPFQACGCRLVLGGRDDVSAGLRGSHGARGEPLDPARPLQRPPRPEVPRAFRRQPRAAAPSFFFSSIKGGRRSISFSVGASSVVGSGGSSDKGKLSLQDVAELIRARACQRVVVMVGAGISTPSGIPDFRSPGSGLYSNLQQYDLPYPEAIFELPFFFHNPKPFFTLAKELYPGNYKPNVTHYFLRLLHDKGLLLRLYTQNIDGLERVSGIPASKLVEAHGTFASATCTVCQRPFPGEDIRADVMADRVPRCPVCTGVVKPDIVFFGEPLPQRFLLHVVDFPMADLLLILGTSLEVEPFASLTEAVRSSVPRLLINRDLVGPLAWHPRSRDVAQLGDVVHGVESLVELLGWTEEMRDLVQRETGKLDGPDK
Method in brief: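 Cell-free enzyme assay with recombinant protein and fluorescent substrate, product separated by electrophoretic mobility shift; read 1 hour after dosing. Screened in duplicate at 25 uM, then singleton concentration-response up to 50 uM; loss of signal versus DMSO.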

[9] = molecular target: rabbit Imidazoline 2 Central (I2C), CKB (gene 100009085) (UniProt P00567); test: NVS_ENZ_rabI2C: NovaScreen (NVS) Enzymatic Assay for rabbit Imidazoline 2 Central (I2C) (AID 2283228)
Sequence of rabbit Imidazoline 2 Central (I2C), CKB (gene 100009085) (P00567 whole entry, looked up): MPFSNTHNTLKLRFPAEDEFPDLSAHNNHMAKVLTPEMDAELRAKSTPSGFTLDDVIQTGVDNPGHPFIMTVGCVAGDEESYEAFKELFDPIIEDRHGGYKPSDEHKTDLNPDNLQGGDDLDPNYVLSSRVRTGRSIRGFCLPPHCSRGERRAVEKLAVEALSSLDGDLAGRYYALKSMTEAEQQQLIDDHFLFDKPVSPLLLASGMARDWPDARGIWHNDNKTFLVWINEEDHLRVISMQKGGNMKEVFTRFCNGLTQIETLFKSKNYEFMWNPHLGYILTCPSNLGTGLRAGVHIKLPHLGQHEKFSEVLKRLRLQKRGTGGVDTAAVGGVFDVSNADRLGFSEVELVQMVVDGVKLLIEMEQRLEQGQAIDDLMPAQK
Method in brief: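 Rabbit brain membranes, cell-free; readout by filter-based scintillation counting 1.5 hours after dosing, loss of signal vs DMSO. Initial duplicate test at 25 uM, then concentration-response with 50 uM top concentration.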

[10] = molecular target: human Sirtuin 2 (SIRT2), SIRT2 (gene 22933) (UniProt Q8IXJ6); test: NVS_ENZ_hSIRT2: NovaScreen (NVS) Enzymatic Assay for human Sirtuin 2 (SIRT2) (AID 2283217)
Method in brief: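 Cell-free recombinant human SIRT2, fluorescent substrate with product separated by electrophoretic mobility shift, 1 hr. Screened in duplicate at 25 uM; hits rerun singly in concentration-response up to 50 uM, relative to DMSO.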

[11] = molecular target: human Protein Tyrosine Phosphatase Non-receptor Type 6 (PTPN6), PTPN6 (gene 5777) (UniProt P29350); test: NVS_ENZ_hPTPN6: NovaScreen (NVS) Enzymatic Assay for human Protein Tyrosine Phosphatase Non-receptor Type 6 (PTPN6) (AID 2283210)
Method in brief: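 Cell-free assay with recombinant PTPN6 expressed in SF9 cells, fluorescent substrate, product separated from substrate by electrophoretic mobility shift; read 1.33 hours after dosing. Primary screen in duplicate at 25 uM, actives retested in concentration series; DMSO baseline.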

[12] = molecular target: human Protein Tyrosine Phosphatase Receptor Type F (PTPRF), PTPRF (gene 5792) (UniProt P10586); test: NVS_ENZ_hPTPRF: NovaScreen (NVS) Enzymatic Assay for human Protein Tyrosine Phosphatase Receptor Type F (PTPRF) (AID 2283213)
Sequence of human Protein Tyrosine Phosphatase Receptor Type F (PTPRF), PTPRF (gene 5792) (P10586 whole entry, looked up): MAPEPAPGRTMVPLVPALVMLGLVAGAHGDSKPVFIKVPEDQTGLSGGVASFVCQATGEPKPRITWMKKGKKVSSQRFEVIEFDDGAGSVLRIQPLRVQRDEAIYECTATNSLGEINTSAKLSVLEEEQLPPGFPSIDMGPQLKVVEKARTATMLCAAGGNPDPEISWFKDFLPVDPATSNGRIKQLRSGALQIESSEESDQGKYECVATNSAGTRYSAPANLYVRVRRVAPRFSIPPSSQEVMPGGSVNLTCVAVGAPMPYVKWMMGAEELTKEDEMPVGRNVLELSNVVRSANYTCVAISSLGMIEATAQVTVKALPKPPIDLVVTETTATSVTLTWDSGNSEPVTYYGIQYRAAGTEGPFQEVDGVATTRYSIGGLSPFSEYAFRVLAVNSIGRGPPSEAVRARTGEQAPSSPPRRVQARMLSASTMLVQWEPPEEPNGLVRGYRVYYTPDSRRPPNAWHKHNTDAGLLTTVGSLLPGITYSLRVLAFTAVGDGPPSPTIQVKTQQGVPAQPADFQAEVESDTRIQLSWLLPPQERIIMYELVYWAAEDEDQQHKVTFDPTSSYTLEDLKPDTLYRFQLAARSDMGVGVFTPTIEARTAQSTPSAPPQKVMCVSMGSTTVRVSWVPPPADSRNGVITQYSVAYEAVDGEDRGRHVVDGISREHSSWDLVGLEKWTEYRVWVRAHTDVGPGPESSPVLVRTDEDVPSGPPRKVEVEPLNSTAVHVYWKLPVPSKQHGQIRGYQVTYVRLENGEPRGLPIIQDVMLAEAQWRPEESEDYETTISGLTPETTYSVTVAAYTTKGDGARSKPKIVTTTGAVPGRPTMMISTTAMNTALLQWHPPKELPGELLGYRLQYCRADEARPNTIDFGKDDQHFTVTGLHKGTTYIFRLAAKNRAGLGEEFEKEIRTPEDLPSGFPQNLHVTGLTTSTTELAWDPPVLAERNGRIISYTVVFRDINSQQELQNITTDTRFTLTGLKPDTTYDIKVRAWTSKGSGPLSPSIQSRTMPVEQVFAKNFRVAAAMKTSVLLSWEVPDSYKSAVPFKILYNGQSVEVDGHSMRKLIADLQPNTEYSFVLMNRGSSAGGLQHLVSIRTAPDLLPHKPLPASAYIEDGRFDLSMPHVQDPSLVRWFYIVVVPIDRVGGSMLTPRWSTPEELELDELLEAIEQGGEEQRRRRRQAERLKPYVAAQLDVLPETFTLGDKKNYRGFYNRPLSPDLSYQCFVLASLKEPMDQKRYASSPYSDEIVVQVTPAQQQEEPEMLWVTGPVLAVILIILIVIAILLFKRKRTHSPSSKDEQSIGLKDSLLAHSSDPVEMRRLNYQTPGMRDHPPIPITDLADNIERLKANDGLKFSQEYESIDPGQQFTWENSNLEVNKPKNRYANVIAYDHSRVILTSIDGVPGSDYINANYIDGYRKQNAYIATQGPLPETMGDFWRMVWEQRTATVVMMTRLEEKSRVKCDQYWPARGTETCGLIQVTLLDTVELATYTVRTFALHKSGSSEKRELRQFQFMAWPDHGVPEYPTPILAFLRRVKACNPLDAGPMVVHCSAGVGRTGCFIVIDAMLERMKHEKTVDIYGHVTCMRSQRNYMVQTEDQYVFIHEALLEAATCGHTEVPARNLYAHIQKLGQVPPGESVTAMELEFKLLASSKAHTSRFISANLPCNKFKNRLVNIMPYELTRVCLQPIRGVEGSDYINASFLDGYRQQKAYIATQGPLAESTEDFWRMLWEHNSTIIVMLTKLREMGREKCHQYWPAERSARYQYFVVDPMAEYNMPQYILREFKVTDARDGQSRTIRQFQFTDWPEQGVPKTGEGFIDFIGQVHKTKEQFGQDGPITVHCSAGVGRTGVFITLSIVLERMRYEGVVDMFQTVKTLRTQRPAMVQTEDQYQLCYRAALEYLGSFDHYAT
Method in brief: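 Cell-free fluorescence enzyme assay with recombinant protein and substrate; product separated by electrophoretic mobility shift. Read 1 h after dosing, single 25 uM duplicate screen, then concentration-response up to 50 uM; loss of signal vs DMSO.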

[13] = molecular target: human Raf-1 Proto-Oncogene, serine/threonine Kinase (RAF1), RAF1 (gene 5894) (UniProt P04049); test: NVS_ENZ_hRAF1: NovaScreen (NVS) Enzymatic Assay for human Raf-1 Proto-Oncogene, serine/threonine Kinase (RAF1) (AID 2283216)
Method in brief: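 Cell-free recombinant kinase with specific fluorescent substrate, product separated by electrophoretic mobility shift; read 1 h after dosing. Primary screen at 25 uM in duplicate; hits then run in concentration-response up to 50 uM, fitted as loss of signal versus DMSO.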

[14] = molecular target: human Protein Tyrosine Phosphatase Non-receptor Type 4 (PTPN4), PTPN4 (gene 5775) (UniProt P29074); test: NVS_ENZ_hPTPN4: NovaScreen (NVS) Enzymatic Assay for human Protein Tyrosine Phosphatase Non-receptor Type 4 (PTPN4) (AID 2283208)
Sequence of human Protein Tyrosine Phosphatase Non-receptor Type 4 (PTPN4), PTPN4 (gene 5775) (P29074 whole entry, looked up): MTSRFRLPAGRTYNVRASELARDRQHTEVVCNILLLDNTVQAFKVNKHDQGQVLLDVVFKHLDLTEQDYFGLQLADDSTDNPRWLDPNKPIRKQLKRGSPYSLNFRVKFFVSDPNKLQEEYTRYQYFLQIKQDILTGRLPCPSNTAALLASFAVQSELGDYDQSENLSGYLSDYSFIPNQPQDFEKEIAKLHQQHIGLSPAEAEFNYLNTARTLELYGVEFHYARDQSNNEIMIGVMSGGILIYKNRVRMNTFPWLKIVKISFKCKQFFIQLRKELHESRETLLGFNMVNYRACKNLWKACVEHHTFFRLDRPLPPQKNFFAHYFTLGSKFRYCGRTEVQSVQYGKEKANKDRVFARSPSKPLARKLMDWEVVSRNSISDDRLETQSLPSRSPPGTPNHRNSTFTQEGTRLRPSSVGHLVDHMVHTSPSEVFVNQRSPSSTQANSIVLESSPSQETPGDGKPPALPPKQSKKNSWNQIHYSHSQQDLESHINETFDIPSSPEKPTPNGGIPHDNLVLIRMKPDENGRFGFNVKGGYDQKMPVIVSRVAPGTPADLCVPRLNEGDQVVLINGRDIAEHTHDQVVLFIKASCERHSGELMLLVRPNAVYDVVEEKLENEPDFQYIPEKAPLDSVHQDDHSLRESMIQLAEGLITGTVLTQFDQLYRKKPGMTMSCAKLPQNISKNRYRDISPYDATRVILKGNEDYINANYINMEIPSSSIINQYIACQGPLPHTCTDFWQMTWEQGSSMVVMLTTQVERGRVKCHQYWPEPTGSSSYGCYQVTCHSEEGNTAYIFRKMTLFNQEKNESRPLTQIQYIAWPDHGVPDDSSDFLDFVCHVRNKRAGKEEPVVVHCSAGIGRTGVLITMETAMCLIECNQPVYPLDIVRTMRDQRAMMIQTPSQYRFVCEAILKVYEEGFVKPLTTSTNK
Method in brief: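 Cell-free assay of PTPN4 expressed in Sf9 cells, using a fluorescent substrate with product separated by mobility shift; read 1.33 h after dosing. Single-point screen at 25 uM, then concentration-response up to 50 uM. Loss of signal relative to DMSO.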

[15] = molecular target: human Tropomyosin Receptor Kinase A (TRKA), NTRK1 (gene 4914) (UniProt P04629); test: NVS_ENZ_hTrkA: NovaScreen (NVS) Enzymatic Assay for human Tropomyosin Receptor Kinase A (TRKA) (AID 2283224)
Method in brief: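 Recombinant human TrkA activity read after 1 h by fluorescence with electrophoretic mobility shift separating substrate and product. Primary screen in duplicate at 25 uM; actives were rerun in concentration-response up to 50 uM. Loss of signal versus DMSO.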

[16] = molecular target: human Protein Tyrosine Phosphatase Non-receptor Type 9 (PTPN9), PTPN9 (gene 5780) (UniProt P43378); test: NVS_ENZ_hPTPN9: NovaScreen (NVS) Enzymatic Assay for human Protein Tyrosine Phosphatase Non-receptor Type 9 (PTPN9) (AID 2283209)
Method in brief: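 Sf9-expressed enzyme in a cell-free assay, fluorescence read 1.33 h after dosing with mobility-shift separation of substrate and product. Tested at 25 uM in duplicate, then up to 50 uM; signal loss versus DMSO.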

Oc1cc(Cl)ccc1Oc1ccc(Cl)cc1Cl
outcome [1]: inactive
outcome [2]: inactive
outcome [3]: inactive
outcome [4]: inactive
AC50 [5]: 18.6 µM (active)

CC[C@H](C)[C@H]1O[C@]2(C=C[C@@H]1C)C[C@@H]1C[C@@H](C/C=C(\C)[C@@H](O[C@H]3C[C@H](OC)[C@@H](O[C@H]4C[C@H](OC)[C@@H](O)[C@H](C)O4)[C@H](C)O3)[C@@H](C)/C=C/C=C3\CO[C@@H]4[C@H](O)C(C)=C[C@@H](C(=O)O1)[C@]34O)O2 (tested in a mixture with another compound)
AC50 [6]: 45.3 µM (active)
AC50 [7]: 17.2 µM (active)
AC50 [8]: 5.19 µM (active)
AC50 [2]: 36.1 µM (active)
outcome [4]: inactive
AC50 [5]: 8.68 µM (active)

CNC(=O)Oc1cccc(N=CN(C)C)c1
AC50 [9]: 0.67 µM (active)

O=C(Nc1ccccc1)Nc1cnns1
outcome [9]: inactive

CCC(C)(C)C(=O)OC1=C(c2ccc(Cl)cc2Cl)C(=O)OC12CCCCC2
outcome [6]: inactive
AC50 [10]: 18.9 µM (active)
AC50 [8]: 25 µM (active)

CNC(=O)CSP(=S)(OC)OC
outcome [11]: inactive
outcome [1]: inactive
outcome [12]: inactive
outcome [2]: inactive

C#CCN1C(=O)COc2cc(F)c(N3C(=O)C4=C(CCCC4)C3=O)cc21
outcome [5]: inactive

CCCN(CCOc1c(Cl)cc(Cl)cc1Cl)C(=O)n1ccnc1
AC50 [10]: 10.8 µM (active)
outcome [8]: inactive
outcome [9]: inactive

CCS(=O)(=O)c1cccnc1S(=O)(=O)NC(=O)Nc1nc(OC)cc(OC)n1
outcome [12]: inactive
outcome [6]: inactive
outcome [13]: inactive

O=C1c2ccccc2C(=O)N1SC(Cl)(Cl)Cl
outcome [14]: inactive

CC(C)(C)C(O)/C(=C\c1ccc(Cl)cc1Cl)n1cncn1 (centres undefined)
outcome [15]: inactive

CCC(C)Nc1c([N+](=O)[O-])cc(C(C)(C)C)cc1[N+](=O)[O-] (centres undefined)
outcome [13]: inactive
outcome [7]: inactive

O=[N+]([O-])c1c(Cl)c(Cl)c(Cl)c(Cl)c1Cl
outcome [12]: inactive
outcome [9]: inactive

COC(=O)c1ccccc1S(=O)(=O)NC(=O)N(C)c1nc(C)nc(OC)n1
outcome [14]: inactive
outcome [16]: inactive

CN1CSC(=S)N(C)C1
outcome [14]: inactive
outcome [16]: inactive
AC50 [12]: 10.1 µM (active)
AC50 [6]: 25 µM (active)
